Rows were chosen to be rich in hits. Some 3.5% of all compounds tested hit in one or more screens of this group.
FBW7 activator = FBW7 E3 ligase activators, primary screen, biochemical, AlphaScreen, human; F-box/WD repeat-containing protein 7 (Homo sapiens), Q969H0; AlphaScreen FBW7–phospho-cyclin E peptide binding, activator screen; normalized activity (activation), % at 26.1 µM; actives 0.13% (n = 650,000); in the data active = normalized activity above about 1.9%;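 also: purified mutant Fbw7 with reduced substrate affinity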
Target sequence (Q969H0 whole entry, looked up): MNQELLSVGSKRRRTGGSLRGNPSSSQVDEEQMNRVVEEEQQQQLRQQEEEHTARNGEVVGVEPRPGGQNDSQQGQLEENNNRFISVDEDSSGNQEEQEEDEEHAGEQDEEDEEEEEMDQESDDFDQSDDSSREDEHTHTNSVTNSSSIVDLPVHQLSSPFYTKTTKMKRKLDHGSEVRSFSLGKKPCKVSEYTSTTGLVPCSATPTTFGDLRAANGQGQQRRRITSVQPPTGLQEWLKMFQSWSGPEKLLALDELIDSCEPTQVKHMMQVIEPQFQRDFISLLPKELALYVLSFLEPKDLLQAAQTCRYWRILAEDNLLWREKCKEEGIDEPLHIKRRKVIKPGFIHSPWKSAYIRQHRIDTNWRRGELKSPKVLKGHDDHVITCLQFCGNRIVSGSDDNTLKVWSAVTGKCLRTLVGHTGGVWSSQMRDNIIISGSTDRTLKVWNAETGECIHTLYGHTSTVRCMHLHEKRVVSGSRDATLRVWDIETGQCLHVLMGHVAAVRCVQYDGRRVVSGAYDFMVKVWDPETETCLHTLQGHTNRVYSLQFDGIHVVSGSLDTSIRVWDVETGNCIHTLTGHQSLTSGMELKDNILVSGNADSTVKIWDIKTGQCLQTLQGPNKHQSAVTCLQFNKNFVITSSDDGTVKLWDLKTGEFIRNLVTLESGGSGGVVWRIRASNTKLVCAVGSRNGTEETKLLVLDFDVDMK
TEAD-YAP block = TEAD-YAP interaction inhibition, primary screen, TEAD-YAP interaction inhibitor project, luminescence, HEK-TIYL cells; TEAD-Gal4/YAP UAS-luciferase luminescence; AID 1259422, 2018; actives 1.4% (n = 640,000); inhibition, % at 9.12 µM; in the data active = inhibition above about 32%;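 also: 0% = median of test compound wells and 100% = reference inhibitor wells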
GPR151 ag = activators of human GPR151, primary screen, cell-based, PathHunter beta-arrestin, luminescence; G-protein coupled receptor 151 (Homo sapiens), Q8TDV0; PathHunter beta-arrestin GPR151 cells; activation, % at 11.2 µM; actives 1% (n = 650,000); in the data active = activation above about 4.9%;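 also: 0% = median of compound wells and 100% = cells with positive control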
MITF primary = MITF inhibitors, primary screen, biochemical, AlphaScreen, human; Microphthalmia-associated transcription factor (Homo sapiens), O75030; AlphaScreen MITF homodimerization, bead proximity signal; inhibition, % at 2.6 µM; actives 0.91% (n = 650,000); AID 1259374, 2018; in the data active = inhibition above about 50%;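 also: 0% = vehicle wells with protein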
GPR151 confirm = GPR151 activators, triplicate retest, confirmation, cell-based, PathHunter beta-arrestin, luminescence; shares compounds with GPR151 ag; GPR151 PathHunter beta-arrestin cells, 90 min; % of EA-reagent control over plate median; activation, % at 11.2 µM; 6,700 tested, under 10 active;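 active = mean percent activation across replicates above the confirmation screen cutoff of 4.91%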
GPR119 counter = GPR119 activators in beta-arrestin cells, counter-screen for GPR151 activator project, cell-based, PathHunter beta-arrestin, luminescence, triplicate; AID 1508611, 2020; shares compounds with GPR151 ag; activation, % at 11.2 µM; actives 0.3% (n = 6,700); 90 min; 0 = compound-well median, 100 = enzyme-acceptor control;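 active = mean percent activation in the counterscreen above 29.09%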;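 also: counterscreen on off-target GPR119 to flag nonselective hits from the GPR151 activator screen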
The depositor's hits bear a star; ! = not confirmed by another sample.

How did COC(=O)c1ccc(C)c(NC(=O)CN(c2ccc(F)cc2)S(C)(=O)=O)c1 do in these assays?
FBW7 activator: 0; TEAD-YAP block: 2; GPR151 ag: 7.1*; MITF primary: -12; GPR151 confirm: -1; GPR119 counter: -5

How did O=C1NC(=S)S/C1=C\c1ccc(I)o1 do in these assays?
FBW7 activator: 0; TEAD-YAP block: -1; GPR151 ag: -1; MITF primary: 48

What do the screens show for `Cc1ccccc1CSCCNS(=O)(=O)c1ccccc1[N+](=O)[O-]`?
FBW7 activator: 0; TEAD-YAP block: 0; GPR151 ag: 5.9*; MITF primary: -7; GPR151 confirm: 0; GPR119 counter: -5

What do the screens show for `Cn1c(=O)c2c(nc(SCc3ccccc3F)n2C)n(C)c1=O`?
FBW7 activator: 0; TEAD-YAP block: 7; GPR151 ag: 4.9*; MITF primary: 1; GPR151 confirm: 1; GPR119 counter: 12

What do the screens show for `COC(=O)c1c(C)oc2ccc(NS(=O)(=O)c3ccc(C(C)(C)C)cc3)cc12`?
FBW7 activator: 0; TEAD-YAP block: 29; GPR151 ag: 0; MITF primary: 8

What do the screens show for `COc1ccc(CN2CCN(c3ccccc3)CC2)c(OC)c1OC`?
FBW7 activator: 0; TEAD-YAP block: -7; GPR151 ag: 0; MITF primary: 27

How did CN(C)C(=O)c1cnccc1Nc1cccc(C(=O)NC[C@@H](O)C(=O)N(C)C)c1 do in these assays?
FBW7 activator: 0; TEAD-YAP block: 3; GPR151 ag: 0; MITF primary: 15

What do the screens show for `C=CCN1C(=O)/C(=C/c2ccc(OCC(=O)O)cc2)S/C1=N/c1nccs1`?
FBW7 activator: 0; TEAD-YAP block: -1; GPR151 ag: 7.0*; MITF primary: 6; GPR151 confirm: 2; GPR119 counter: 4

How did Brc1cccc2cnc(Nc3ccc(-n4cnc(N5CCOCC5)n4)cc3)nc12 do in these assays?
FBW7 activator: 0; TEAD-YAP block: -14; GPR151 ag: 0; MITF primary: 6

Results for CCOC(=O)c1c(C)c(C(=O)NCc2ccc(F)cc2)c(C)n1C ?
FBW7 activator: 0; TEAD-YAP block: 0; GPR151 ag: 0; MITF primary: 16

What do the screens show for `C[C@H]1NC(=O)[C@@H]2C[C@H](NCc3cccc4cccnc34)CN2C1=O`?
FBW7 activator: 0; TEAD-YAP block: 4; GPR151 ag: 8.6*; MITF primary: 12; GPR151 confirm: 0; GPR119 counter: 11

Results for Cc1ccc(Sc2ccc3noc4c3c2C(=O)c2ccccc2-4)cc1 ?
FBW7 activator: 0; TEAD-YAP block: 1; GPR151 ag: 11*; MITF primary: 9; GPR151 confirm: -1; GPR119 counter: -14

Results for O=C(NCCCC1CCCC1)c1cc(COc2cccc3cnccc23)on1 ?
FBW7 activator: 0; TEAD-YAP block: 12; GPR151 ag: 5.2*; MITF primary: -3; GPR151 confirm: 0; GPR119 counter: -11

What do the screens show for `N#Cc1cc([N+](=O)[O-])ccc1NC(=O)COC(=O)CC1CCCC1`?
FBW7 activator: 0; TEAD-YAP block: 1; GPR151 ag: 5.0*; MITF primary: -1; GPR151 confirm: -1; GPR119 counter: -5

Results for O=C(COc1ccc([N+](=O)[O-])cc1)Nc1cccc2cccnc12 ?
FBW7 activator: 0; TEAD-YAP block: 5; GPR151 ag: 5.9*; MITF primary: -1; GPR151 confirm: 0; GPR119 counter: 8

Results for COCCCN1C(=O)c2[nH]nc(-c3ccccc3O)c2C1c1ccc(Cl)cc1 (stereo not drawn) ?
FBW7 activator: 0; TEAD-YAP block: 12; GPR151 ag: 0; MITF primary: 0

What do the screens show for `COc1ccc(OC)c(NC(=O)CC(C)S(=O)(=O)c2cc3c(cc2C)NC(=O)CO3)c1` (stereo not drawn)?
FBW7 activator: 0; TEAD-YAP block: -7; GPR151 ag: 5.1*; MITF primary: -6; GPR151 confirm: 0; GPR119 counter: -2

What do the screens show for `CCOC(=O)CCC(=O)Nc1cccc(Cl)c1Cl`?
FBW7 activator: 0; TEAD-YAP block: 4; GPR151 ag: 6.9*; MITF primary: 5; GPR151 confirm: 0; GPR119 counter: -4

What do the screens show for `C=C(C)C(=O)OC[C@@H]1CN2[C@@H](CC[C@@H](C)[C@@H]2c2ccc(Br)cc2)C(=O)O1`?
FBW7 activator: 0; GPR151 ag: -1; MITF primary: 23

Results for C=CCN(C#N)c1nc(OC)nc(N2CCCC2)n1 ?
FBW7 activator: 0; TEAD-YAP block: -2; GPR151 ag: 14*; MITF primary: 10; GPR151 confirm: 1; GPR119 counter: 7

Results for CC(C)(O)c1ccccc1CC[C@@H](SCC1(CC(=O)O)CC1)c1cccc(/C=C/c2ccc3ccc(Cl)cc3n2)c1 ?
FBW7 activator: 0; TEAD-YAP block: -8; GPR151 ag: 6.7*!; MITF primary: 4; GPR151 confirm: 0; GPR119 counter: 1

What do the screens show for `O=C1C2C3CC(C(Br)C3Br)C2C(=O)N1c1ccccc1` (stereo not drawn)?
FBW7 activator: 1; TEAD-YAP block: 15; GPR151 ag: 0; MITF primary: 3

How did C/C(=N\NC(=O)c1cc(-c2ccco2)[nH]n1)c1ccc(O)cc1 do in these assays?
FBW7 activator: 0; TEAD-YAP block: 6; GPR151 ag: 7.4*; MITF primary: 9; GPR151 confirm: 0; GPR119 counter: 11

Results for CCOC(=O)c1c(-c2ccc(OC)c(OC)c2)csc1NC(=O)CN1CCCC1 ?
FBW7 activator: 0; TEAD-YAP block: 5; GPR151 ag: 1; MITF primary: -12

How did O=C(O)c1ccc(S(=O)(=O)c2ccc(F)cc2)c([N+](=O)[O-])c1 do in these assays?
FBW7 activator: 0; TEAD-YAP block: -4; GPR151 ag: -1; MITF primary: 10

Results for Cc1ncc([N+](=O)[O-])n1CCSc1nc2c(c(=O)n(C)c(=O)n2C)n1Cc1cccc(Cl)c1 ?
FBW7 activator: 0; TEAD-YAP block: -8; GPR151 ag: 0; MITF primary: 3

What do the screens show for `CCOC(=O)c1sc2ncn(Cc3ccc(Cl)cc3)c(=O)c2c1C`?
FBW7 activator: 0; TEAD-YAP block: 8; GPR151 ag: 1; MITF primary: 9

Results for CCNc1nc(NCc2cccc(C(F)(F)F)c2)c2ncn(C(C)C)c2n1 ?
FBW7 activator: 0; TEAD-YAP block: 3; GPR151 ag: 1; MITF primary: 2
